# Reference: PubChem BioAssay AID651739 (Broad Institute, 2012)
# The whole screen tested about 5,600 compounds, of which about 4,100 (73%) were called active. Not shown: some 4% with an inconclusive outcome. The set was probably picked from earlier hits. Not all results are given here. A number with no mark means an inactive call.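 Rule for the calls: active = mean replicate inhibition above about 95% and at least 55% of replicates individually reaching it (limit read from the data); inconclusive = only one of the two criteria is met; inactive = neither criterion is met.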
# Assay: T. cruzi intracellular proliferation inhibitors, confirmation, cell-based, NIH3T3 host, beta-gal parasite, luminescence, cherry-pick (AID 651739)
# Conditions: T. cruzi beta-gal in NIH3T3, GalScreen luminescence, 90 h; at 8.35 µM; active compounds read high
row,SMILES,inhibition
1,CC(C)NC(=O)N1[C@H](C#N)[C@H](c2ccc(C#CC3CCCCC3)cc2)[C@H]1CO,105% (active)
2,CCC(=O)N(C)C[C@@H]1Oc2cc(C#CCN(C)C)ccc2S(=O)(=O)N([C@H](C)CO)C[C@H]1C,98.5% (active)
3,Cc1ccc(-c2ccc([C@H]3[C@H](CO)N4CCCCN(Cc5cncnc5)C[C@@H]34)cc2)cc1,102% (active)
4,COc1ccccc1-c1ccc2c(c1)O[C@@H](CN(C)C)[C@H](C)CN([C@H](C)CO)S2(=O)=O,22.8%
5,C[C@H](CO)N1C[C@H](C)[C@H](CN(C)S(=O)(=O)c2cccc(F)c2)Oc2ncc(/C=C/c3ccccc3)cc2C1=O,102% (active)
6,O=C(c1ccncc1)N1CCCCN2[C@H](CO)[C@H](c3ccc(-c4ccccc4)cc3)[C@H]2C1,105% (active)
7,N#C[C@H]1[C@@H](c2ccc(C3=CCCCC3)cc2)[C@@H](CO)N1C(=O)NC1CCCCC1,105% (active)
8,C[C@@H]1CN([C@@H](C)CO)C(=O)c2cc(NC(=O)Nc3cccc4ccccc34)ccc2O[C@@H](C)CCCCO[C@H]1CN(C)Cc1ccccc1,107% (active)
9,COCC(=O)N(C)C[C@@H]1Oc2ncc(C#Cc3ccccc3OC)cc2C(=O)N([C@@H](C)CO)C[C@H]1C,109% (active)
10,C[C@H](CO)N1C[C@H](C)[C@@H](CN(C)Cc2ccc(-c3ccccc3)cc2)Oc2ccc(NC(=O)CCC(F)(F)F)cc2CC1=O,92.4%
11,C[C@@H]1CN([C@H](C)CO)C(=O)c2cccc(NC(=O)c3cnccn3)c2O[C@@H]1CN(C)Cc1ccc(C(=O)Nc2ccccc2N)cc1,92.4%
12,C[C@@H]1CN([C@@H](C)CO)S(=O)(=O)c2ccc(C#Cc3ccc(F)cc3)cc2O[C@H]1CN(C)C(=O)NC1CCCC1,105% (active)
13,Cc1ccc(S(=O)(=O)Nc2ccc3c(c2)C(=O)N([C@H](C)CO)C[C@H](C)[C@H](CN(C)Cc2ccc(Cl)c(Cl)c2)O3)cc1,102% (active)
14,C[C@@H]1CN([C@H](C)CO)S(=O)(=O)c2ccc(C#CCC3CCCC3)cc2O[C@H]1CN(C)C(=O)CC1CC1,97.4% (active)
15,CO[C@H](CN(C)S(=O)(=O)c1ccc(Cl)cc1)[C@@H](C)CN(Cc1ccccc1Cl)[C@H](C)CO,110% (active)
16,C[C@@H]1CCCCO[C@@H](CN(C)Cc2ccc(Cl)c(Cl)c2)[C@H](C)CN([C@H](C)CO)C(=O)c2cc(NC(=O)Nc3ccc(F)cc3)ccc2O1,88.5%
17,Cc1noc(C)c1S(=O)(=O)Nc1ccc2c(c1)C(=O)N([C@@H](C)CO)C[C@@H](C)[C@H](CN(C)S(=O)(=O)c1ccc(Cl)cc1)OCCCC[C@H](C)O2,99.1% (active)
18,COc1ccc(S(=O)(=O)N(C)C[C@H]2OCCCC[C@H](C)Oc3ccc(NS(=O)(=O)c4ccc(F)cc4)cc3C(=O)N([C@@H](C)CO)C[C@@H]2C)cc1,106% (active)
19,N#C[C@@H]1[C@@H](c2ccc(C#Cc3cccc(F)c3)cc2)[C@@H](CO)N1C(=O)C1CCC1,104% (active)
20,COCC(=O)N1CC[C@@H]2[C@@H](CO)Nc3ccc(-c4cccc(C#N)c4)cc3[C@@H]21,111% (active)

row,SMILES,inhibition
1,C[C@@H]1CCCCO[C@@H](CN(C)CC2CC2)[C@H](C)CN([C@H](C)CO)C(=O)c2cc(NC(=O)C3CCCCC3)ccc2O1,99.2% (active)
2,C[C@@H]1CCCCO[C@H](CN(C)S(=O)(=O)c2cccs2)[C@H](C)CN([C@H](C)CO)C(=O)c2cc(NS(=O)(=O)c3ccc(F)cc3)ccc2O1,109% (active)
3,C[C@@H]1CN([C@H](C)CO)S(=O)(=O)c2ccc(C#CC3CCCC3)cc2O[C@@H]1CN(C)Cc1cccnc1,98.8% (active)
4,CNC[C@@H]1Oc2cc(C#CCC3CCCC3)ccc2S(=O)(=O)N([C@H](C)CO)C[C@H]1C,95% (active)
5,C[C@@H]1CN([C@H](C)CO)C(=O)c2cc(/C=C/c3ccccc3)cnc2O[C@@H]1CN(C)Cc1ccncc1,86.1%
6,C[C@H]1CN([C@@H](C)CO)C(=O)c2cc(NC(=O)Nc3ccc4c(c3)OCO4)ccc2O[C@@H]1CN(C)Cc1ccc(Oc2ccccc2)cc1,103% (active)
7,CN(C)CC#Cc1ccc([C@H]2[C@H]3CN(S(=O)(=O)c4ccccc4F)CCCCN3[C@H]2CO)cc1,83.2%
8,CC(C)NC(=O)Nc1ccc2c(c1)C(=O)N([C@H](C)CO)C[C@H](C)[C@H](CN(C)C(=O)Nc1ccc(C(F)(F)F)cc1)OCCCC[C@@H](C)O2,110% (active)
9,OC[C@@H]1[C@H](c2ccc(C#CC3CC3)cc2)[C@@H]2CN(CCC(F)(F)F)CCCCN12,105% (active)
10,CCCC#Cc1ccc([C@H]2[C@H](CO)N3CCCCN(C(=O)c4ccc5c(c4)OCO5)C[C@@H]23)cc1,104% (active)
11,O=C(CN1CCOCC1)N1CCCCN2[C@H](CO)[C@H](c3ccc(-c4ccccc4)cc3)[C@@H]2C1,73.7%
12,COc1ccc(CN(C)C[C@H]2OCCCC[C@H](C)Oc3ccc(NC(=O)Nc4ccc5c(c4)OCO5)cc3C(=O)N([C@H](C)CO)C[C@@H]2C)cc1,100% (active)
13,COCC#Cc1ccc([C@@H]2[C@H](CO)N3CCCCN(C(=O)CN(C)C)C[C@@H]23)cc1,57.7%
14,CCN(C[C@H]1[C@H](c2ccccc2)[C@H](CO)N1C(=O)C1CC1)C(=O)NC1CCCC1,-20.8%
15,CC(C)CC#Cc1ccc2c(c1)O[C@H](CN(C)Cc1ccccc1F)[C@@H](C)CN([C@@H](C)CO)S2(=O)=O,96.7% (active)
16,CC(=O)NC[C@@H]1[C@@H](c2ccc(-c3ccccc3F)cc2)[C@@H](CO)N1C(=O)C1CC1,15.9%
17,O=C(CN1CCOCC1)N1CCCCN2[C@@H](CO)[C@H](c3ccc(-c4ccccc4)cc3)[C@@H]2C1,81.6%
18,O=S(=O)(c1ccccc1)N1CC[C@@H]2[C@@H](CO)Nc3ccc(-c4ccccc4F)cc3[C@@H]21,103% (active)
19,Cc1ccc(S(=O)(=O)N2C[C@@H](O)COC[C@@H]3O[C@H](CC(=O)NCc4ccc(Cl)c(Cl)c4)CC[C@H]32)cc1,103% (active)
20,C[C@@H]1CCCCO[C@@H](CN(C)Cc2ccc3c(c2)OCO3)[C@@H](C)CN([C@@H](C)CO)C(=O)c2cc(NC(=O)Nc3ccccc3)ccc2O1,110% (active)
